# Experimental data: PubChem BioAssay AID1445 (SRMLSC, 2008)
# Among all 220,000 compounds or so, about 910 (0.41%) were called active. The full list was thinned out, with actives kept by preference. Potency and affinity values are given separately. Values without a mark were called inactive.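 The calls were made as follows: active = primary inhibition above the hit cutoff, then over 50% inhibition at one or more dose response concentrations (cut at about 23% in these data, passing the limit was not always enough); inconclusive = conflicting primary data, or primary hits not chosen for dose response; inactive = low primary inhibition, or under 50% at every dose.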
# Target: Aminopeptidase N (Plasmodium falciparum (isolate 3D7)) (UniProt O96935)
# Sequence (O96935 whole entry, looked up): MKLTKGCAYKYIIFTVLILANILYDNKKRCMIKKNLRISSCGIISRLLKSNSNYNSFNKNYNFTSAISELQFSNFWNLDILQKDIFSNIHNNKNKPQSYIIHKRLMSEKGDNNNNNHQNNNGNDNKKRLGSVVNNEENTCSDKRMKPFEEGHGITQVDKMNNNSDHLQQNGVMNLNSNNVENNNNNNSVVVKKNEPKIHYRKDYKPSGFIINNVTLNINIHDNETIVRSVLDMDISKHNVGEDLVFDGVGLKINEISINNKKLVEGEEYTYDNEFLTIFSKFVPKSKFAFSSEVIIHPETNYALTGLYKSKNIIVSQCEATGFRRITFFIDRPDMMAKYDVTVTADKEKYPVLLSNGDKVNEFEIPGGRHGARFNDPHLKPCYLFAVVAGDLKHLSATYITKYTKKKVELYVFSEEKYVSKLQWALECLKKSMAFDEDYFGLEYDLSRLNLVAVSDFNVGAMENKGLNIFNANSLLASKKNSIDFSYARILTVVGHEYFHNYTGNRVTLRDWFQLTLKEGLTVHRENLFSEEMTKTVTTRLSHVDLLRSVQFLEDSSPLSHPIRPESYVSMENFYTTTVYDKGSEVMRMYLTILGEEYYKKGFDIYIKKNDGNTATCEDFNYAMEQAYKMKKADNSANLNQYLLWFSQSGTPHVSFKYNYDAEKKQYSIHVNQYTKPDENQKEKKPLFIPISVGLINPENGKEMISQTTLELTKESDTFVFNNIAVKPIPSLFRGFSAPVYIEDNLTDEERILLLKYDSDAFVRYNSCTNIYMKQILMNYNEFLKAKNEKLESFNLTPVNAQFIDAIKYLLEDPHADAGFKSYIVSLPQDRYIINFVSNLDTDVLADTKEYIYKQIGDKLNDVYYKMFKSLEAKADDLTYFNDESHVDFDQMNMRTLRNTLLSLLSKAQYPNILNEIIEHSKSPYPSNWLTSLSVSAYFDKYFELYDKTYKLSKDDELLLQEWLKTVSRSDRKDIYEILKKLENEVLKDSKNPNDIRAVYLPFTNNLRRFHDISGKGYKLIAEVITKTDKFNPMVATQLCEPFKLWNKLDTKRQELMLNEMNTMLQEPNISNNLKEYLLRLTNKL
# Assay: P. falciparum M1AAP inhibitors, biochemical, fluorogenic H-Leu-NHMec substrate, 1536-well (AID 1445);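 also: plate controls were DMSO full reaction for no effect and no enzyme background for full effect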
# Conditions: recombinant M1AAP, H-Leu-NHMec fluorogenic kinetic assay
# [1] = at 30 µM, stronger effect = higher value unless noted
structure (smiles),measurement,setting,value
Cc1csc(SCC(=O)Nc2cccc(S(=O)(=O)N3CCOCC3)c2)n1,inhibition,[1],0%
CC(=O)c1sc2nc(C)cc(C)c2c1N,inhibition,[1],3.82%
O=C(CCNS(=O)(=O)c1cccc2nsnc12)NCc1ccco1,inhibition,[1],3.34%
NNC(=O)CSc1nnnn1-c1ccccc1,inhibition,[1],-3.57%
O=C(Nc1ccc(N2CCN(C(=O)c3ccc(Cl)cc3)CC2)cc1)c1cccnc1,inhibition,[1],3.47%
Cc1[nH]c2ccccc2c1/C=N/Nc1cccc(C(=O)O)c1,inhibition,[1],11.9%
Cc1cccc(N(Cc2cc3ccccc3[nH]c2=O)C(=O)c2cccs2)c1,inhibition,[1],0.39%
COc1cccc2c1OC1(C)CC2NC(=O)N1Cc1ccccc1 (configuration not stated),inhibition,[1],1.39%
c1ccc(-c2ccc(CN3C[C@@H]4C(c5ccccc5)C5(c6ccccc6)CC4(C5)[C@H]3c3ccccc3)cc2)cc1 (some centres not stated),inhibition,[1],-2.33%
CCC1(CC)Cc2ccccc2C(=O)N1,inhibition,[1],2.59%
CCC1CCCCN1C(=S)NC(=O)c1ccc([N+](=O)[O-])cc1 (configuration not stated),inhibition,[1],5.65%
COC(=O)COc1ccc(=O)n(-c2ccccc2)n1,inhibition,[1],2.11%
CCc1nnc(NS(=O)(=O)c2ccc(NC(=S)NC(=O)/C=C/c3ccc(C(C)C)cc3)cc2)s1,inhibition,[1],19.8%
CCOC(=O)c1cc(-c2ccc(/C=N\n3cnnc3)o2)ccc1Cl,inhibition,[1],3.07%
Cc1cccc(Nc2c(-c3ccc(N4CCOCC4)cc3)nc3ncccn23)c1,inhibition,[1],1.09%
CC(=O)c1ccc(NC(=O)c2ccc3nc(-c4ccco4)c(-c4ccco4)nc3c2)cc1,inhibition,[1],10.9%
COc1ccc(NC(=O)C23CC4CC(C2)CC(c2ccccc2)(C4)C3)c(OC)c1,inhibition,[1],-2.32%
Cc1cccc(-c2cc3nc4c(c(NCc5ccco5)n3n2)CCCC4)c1,inhibition,[1],-3.49%
O=C(c1ccco1)N1CCN(Cc2cccnc2)CC1,inhibition,[1],3.43%
O=C(N/N=C/c1ccc(Cl)s1)c1ccccc1[N+](=O)[O-],inhibition,[1],9.55%
Cc1ccc(C(=O)CC2(O)C(=O)Nc3ccccc32)s1 (configuration not stated),inhibition,[1],-3.92%
C=CCn1c(COc2ccccc2)nnc1SC(C)C(=O)N/N=C/c1cc(Cl)ccc1O (configuration not stated),inhibition,[1],46.5% (active)
O=C(NC1CCCCC1)N1CCN(C(=O)c2ccco2)CC1,inhibition,[1],-0.86%
Cc1ccc(S(=O)(=O)/N=C2/C=C(Sc3ncn[nH]3)C(=O)c3ccccc32)cc1,inhibition,[1],14.9%
O=C(OCC(=O)N1CCc2ccccc21)c1nc(Cl)ccc1Cl,inhibition,[1],0.15%
CN(C)CCCNc1ncnc2scc(-c3ccccc3)c12,inhibition,[1],-12.9%
CCOc1nonc1C(=N)/C(C(C)=O)=C(\C)O,inhibition,[1],-1.51%
COc1ccc(NC(=O)CSc2nnc(-c3ccccc3C)n2N)cc1,inhibition,[1],3.11%
Oc1c(Cl)cc(Cl)c2c1NCCC2,inhibition,[1],7.06%
O=C(Nc1ccc2c(c1)OCO2)C1CCCN(S(=O)(=O)c2cccs2)C1 (configuration not stated),inhibition,[1],13.9%
CCOc1ccc(NS(=O)(=O)c2ccc3[nH]c(=O)c(=O)[nH]c3c2)cc1,inhibition,[1],10.4%
COc1ccc(/C=N/NC(=O)C(Cc2c[nH]c3ccccc23)NC(=O)OCC(C)C)cc1[N+](=O)[O-] (configuration not stated),inhibition,[1],3.34%
C=CCNC(=O)/C(C#N)=C\c1cc(Cl)c(O)c(OCC)c1,inhibition,[1],1.82%
O=C(Cc1c(Cl)cccc1Cl)NCCc1ccc(Cl)cc1,inhibition,[1],13.8%
CC(C)c1ccc(-c2csc(NC(=O)c3cccs3)c2C(=O)O)cc1,inhibition,[1],8.46%
O=C(CSc1nc2c(c(=O)[nH]1)CCC2)Nc1cccc(Cl)c1,inhibition,[1],1.88%
O=C(O)CCC(=O)OC1CC2CCC1C2 (configuration not stated),inhibition,[1],-3.14%
O=C(O)CC1S/C(=N\N=C2CCCCCCC2)N(c2ccccc2)C1=O (configuration not stated),inhibition,[1],7.68%
C=CCn1c(N)cc(=O)nc1SC(C)C(=O)Nc1cccc2ccccc12 (configuration not stated),inhibition,[1],14%
CCCN(CCC)C1CC(=O)N(Cc2ccccc2)C1=O (configuration not stated),inhibition,[1],4.78%
CCCCC(CCC(=O)Nc1ccccc1C(=O)OCC)C(=O)O (configuration not stated),inhibition,[1],0.91%
CCN(CC)S(=O)(=O)c1ccc(C)c(NC(=O)c2cc(C)oc2C)c1,inhibition,[1],3.95%
O=C(O)CCC(=O)N(Cc1ccco1)C1CC(=O)N(c2ccccc2)C1=O (configuration not stated),inhibition,[1],7.06%
CCOC(=O)N1CCN(c2c(NCc3ccccc3OC)c(=O)c2=O)CC1,inhibition,[1],1.73%
CCOC(=O)N1CCN(c2c(NCc3ccc(Cl)cc3)c(=O)c2=O)CC1,inhibition,[1],5.09%
COc1ccc(C(=O)N/N=C/c2cc3ccccc3[nH]c2=O)cc1,inhibition,[1],6.42%
COc1cc2ccccc2cc1C(=O)NC(=S)Nc1cccc(C(=O)O)c1C,inhibition,[1],8.01%
COCCNC(=S)N1CCc2cc(OC)c(OC)cc2C1COc1ccc(C(C)C)cc1 (configuration not stated),inhibition,[1],15.1%
CN1CCN(Cc2cc(Cl)c3cccnc3c2OC(=O)c2cccs2)CC1,inhibition,[1],-1.84%
O=C(Oc1c(CN2CCOCC2)cc(Cl)c2cccnc12)c1ccccc1,inhibition,[1],4.42%
CCOC(=O)c1cc2c(=O)n3ccccc3nc2n(CCOC)c1=NC(=O)c1ccncc1,inhibition,"at 30 µM, stronger effect = higher value",45.3% (active)
same,inhibition,at 100 µM (top of the series),16.6%
CCOC(=O)c1cc2c(=O)n3ccccc3nc2n(CCCOC)c1=NC(=O)c1ccncc1,inhibition,[1],10.7%
CCOC(=O)c1cc2c(=O)n3ccccc3nc2n(CCOC)c1=NC(=O)C(C)(C)C,inhibition,[1],16.9%
O=C(NCCc1ccccc1)C1CCN(c2nc3ccccc3o2)CC1,inhibition,[1],1.06%
O=S(=O)(c1ccc2c(c1)OCCO2)N1CCC(n2nnc3cc(C(F)(F)F)ccc32)CC1,inhibition,[1],-4.12%
O=S(=O)(c1ccc2c(c1)OCCO2)N1CCC(n2cnc3cc(F)ccc32)CC1,inhibition,[1],2.37%
O=S(=O)(Nc1cccnc1)c1ccc(Cl)cc1,inhibition,[1],1.51%
O=C(NCc1n[nH]c(=S)n1-c1ccc(Br)cc1)c1ccc(S(=O)(=O)N2CCOCC2)cc1,inhibition,[1],2.45%
COc1ccc(NS(=O)(=O)c2cccc(Cl)c2)cc1S(=O)(=O)N1CCCCC1,inhibition,[1],1.83%
COc1ccc(C(=O)C2CCCN(C(=O)c3cc(C(C)C)no3)C2)cc1F (configuration not stated),inhibition,[1],0.4%
CCCCc1cc(=O)oc2cc(O)ccc12,inhibition,[1],31.7%
CCOC(=O)CCCCC(=O)c1[nH]c(=O)[nH]c1CSc1nc(C)cc(=O)[nH]1,inhibition,[1],7.83%
COc1cccc(/C=C(\CC(=O)O)c2nc3ccccc3s2)c1,inhibition,[1],11.8%
COc1cc(/C=N/NC(=O)C(Cc2c[nH]c3ccccc23)NC(=O)OCC(C)C)cc([N+](=O)[O-])c1OCc1ccccc1 (configuration not stated),inhibition,[1],9.91%
N=c1c(C(=O)NCc2ccc(F)cc2)cc2c(=O)n3ccccc3nc2n1CCCN1CCOCC1,inhibition,[1],5.69%
Nc1nnc(CSc2ccc(Cl)cc2)s1,inhibition,[1],-0.69%
COc1ccc(CCNC(=O)C(C)Sc2ccccc2)cc1OC (configuration not stated),inhibition,[1],-0.82%
Cc1cc2c(c(SCC(N)=O)n1)C(=O)OC2,inhibition,[1],0.63%
Cc1c(NC(=O)CSc2nncc3ccccc23)c(=O)n(-c2ccccc2)n1C,inhibition,[1],3.35%
Nc1ccc(C(=O)OCC(=O)c2cccc([N+](=O)[O-])c2)cc1,inhibition,[1],-2.36%
CCSc1nc(-c2ccccc2)c(C#N)c(=O)[nH]1,inhibition,[1],-8.26%
CC(=O)Nc1ccccc1-c1nc2ccc(C(=O)N3CCN(c4cccc(C)c4)C(C)C3)cc2[nH]c1=O (configuration not stated),inhibition,[1],6.05%
CC(C)Cc1nnc(NC(=O)CSc2nc(O)c(-c3ccccc3)c(=O)[nH]2)s1,inhibition,[1],4.36%
COCc1cc(C)n(CC(=O)OC)c(=O)c1C#N,inhibition,[1],6.13%
CC(C)Nc1nc(NNc2nc(Cl)nc(NC(C)(C)C)n2)nc(NC(C)C)n1,inhibition,[1],-3.65%
COc1ccc(C(=O)NNC(=O)Nc2ccc(C)cc2)cc1,inhibition,[1],-2.61%
CCOC(=O)CC1C(=O)NCCN1C(=O)c1cc2c(=O)n3ccccc3nc2s1 (configuration not stated),inhibition,[1],-1.82%
CC1=CSC2=NC(=O)/C(=C/c3cccc(OC(=O)c4ccco4)c3)C(=N)N12,inhibition,[1],8.4%
Cc1cc(/C=C2/C(=N)N3C(=NC2=O)SN=C3S(C)(=O)=O)c(C)n1-c1ccccc1F,inhibition,[1],8.82%
CCOc1ccc(OCCCC(=O)NC2=NCCS2)cc1,inhibition,[1],-1.08%
CCC(C)(C(=O)NC1CCCCC1)N(CC1CCCO1)C(=O)CNC(=O)c1ccccc1 (configuration not stated),inhibition,[1],4.25%
CCC(C)N1C(=O)/C(=C/c2c(NCCCOC(C)C)nc3c(C)cccn3c2=O)SC1=S (configuration not stated),inhibition,[1],10.2%
CNNC(=O)C(=O)NNS(=O)(=O)c1ccccc1,inhibition,[1],4.63%
CCOC(=O)c1ccc(NC(=S)NCCCN2CCOCC2)cc1,inhibition,[1],-1.32%
Cc1ccc(CSc2nc3sc(C)c(C)c3c(=O)n2Cc2ccco2)cc1,inhibition,[1],9.77%
COC(=O)c1ccc(-c2ccc(/C=N/N3C(=O)C4C5C=CC(C6CC56)C4C3=O)o2)cc1 (configuration not stated),inhibition,[1],4.36%
COCCNc1nnc(SCC(=O)Nc2cc(-c3ccccc3)nn2-c2ccccc2)s1,inhibition,[1],8.39%
Cc1ccc(N(CC(=O)O)S(C)(=O)=O)cc1Cl,inhibition,[1],-5.06%
Cc1ccc2nc(N3C(=O)C(O)=C(C(=O)c4ccco4)C3c3cccs3)sc2c1 (configuration not stated),inhibition,[1],27.4% (active)
Cc1ccc(S(=O)(=O)Nc2nc3ccccc3nc2NCc2ccco2)cc1C,inhibition,[1],25.4% (active)
N/C(=N\OC(=O)CCCOc1ccccc1)c1ccc([N+](=O)[O-])cc1,inhibition,[1],6.54%
Cc1cc(C)c2c(-n3cccc3)c(C(=O)NNS(=O)(=O)c3ccc(F)cc3)sc2n1,inhibition,[1],-2.28%
O=c1[nH]ncc(N2CCCCCC2)c1Cl,inhibition,[1],5.89%
Cc1onc(-c2c(F)cccc2Cl)c1C(=O)Nc1ccc(S(=O)(=O)Nc2ncccn2)cc1,inhibition,[1],13.8%
O=C(NC1CCCCCCC1)c1ccc2c(c1)N(Cc1ccc(F)cc1)C(=O)CS2=O (configuration not stated),inhibition,[1],23.5% (active)
CCN1C(=O)C2(C(C#N)=C(N)Oc3n[nH]c(-c4ccccc4)c32)c2ccccc21 (configuration not stated),inhibition,[1],-4.58%
